# Assay results reported in PubChem BioAssay.
# Unmarked numbers belong to inactive results. Active and inactive are the calls of the source.
# Target: Homeobox protein Hox-A13 (Mus musculus) (UniProt Q62424)
# Assay: inhibitors of HoxA13-DNA binding, primary screen, biochemical, fluorescence polarization, labeled oligonucleotide (AID 1185)
# Settings: 15 min, higher = more signal, called active from +8 up or from −8 down
# Chain of Homeobox protein Hox-A13 (Mus musculus) (Q62424 whole entry, looked up): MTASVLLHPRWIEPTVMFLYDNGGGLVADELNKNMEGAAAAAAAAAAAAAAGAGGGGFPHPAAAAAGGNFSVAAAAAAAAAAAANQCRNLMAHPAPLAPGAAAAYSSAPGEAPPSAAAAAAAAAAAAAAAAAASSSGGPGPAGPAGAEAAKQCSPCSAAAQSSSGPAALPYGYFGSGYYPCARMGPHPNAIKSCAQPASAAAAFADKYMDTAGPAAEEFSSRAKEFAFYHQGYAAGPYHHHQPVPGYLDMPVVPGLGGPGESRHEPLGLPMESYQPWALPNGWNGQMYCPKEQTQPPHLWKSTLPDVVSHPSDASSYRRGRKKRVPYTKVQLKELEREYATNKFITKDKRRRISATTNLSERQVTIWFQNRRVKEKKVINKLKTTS
row,SMILES,z-score
1,NC(=O)[C@@]1(Cc2ccccc2)COC(c2ccc(OCCCO)cc2)=N1,-2.25
2,CCOC(=O)C[C@H]1[C@H](OC(=O)c2ccc(C(=O)c3ccccc3)cc2)[C@@H](NC(=O)c2ccc3ccccc3n2)c2cc(OCCCO)ccc2N1C(=O)Cc1ccc(OC)cc1,-0.833
3,COC(=O)[C@@H]1N=C(c2ccc(OCCCO)cc2)O[C@@H]1c1ccccc1,-4.34
4,CCOc1cc(C(O)C2C=CC3C(=O)NC(=O)C3N2Nc2ccc(Cl)cc2Cl)ccc1O (stereo not drawn),-2.05
5,CCOC(=O)C=Cc1cccc(C)c1O,0.534
6,COC(=O)[C@@]1(Cc2ccc(OC)cc2)[C@H]2c3cc(C(=O)N4CCCC4)n(CCO)c3C[C@H]2CN1C(=O)c1ccccc1,-5.06
7,CC1=C2[C@@H](CCc3ccccc3)OB(O)C[C@@H]2[C@@H]2C(=O)N(Cc3ccccc3)C(=O)[C@@H]2C1,-7.81
8,C=CC[C@@H](OC(=O)Nc1ccc(SC)cc1)c1ccc(O)c(F)c1,-1.19
9,COCCCNC(=O)[C@@]1(CCC(=O)OC(C)(C)C)N=C(c2ccc(OCCCO)cc2)O[C@H]1c1ccccc1N=[N+]=[N-],-4.09
10,CCOC(=O)C[C@H]1[C@H](OC(=O)c2cc3ccccc3oc2=O)[C@@H](NC(=O)CC(C)C)c2cc(OCCCO)ccc2N1C(=O)c1ccc2ccccc2n1,-4.43
11,Cc1ccc(C(C)CC(O)C2C=CC3C(=O)N(c4ccccc4)C(=O)C3N2Nc2ccccc2)o1 (stereo not drawn),-1.12
12,CN(C)c1ccc(C(O)C2C=CC3C(=O)NC(=O)C3N2Nc2ccccn2)cc1 (stereo not drawn),-2.26
13,CCCCN1CC=CC23O[C@@H]4/C=C\CCCOC(=O)C4[C@H]2C(=O)N(CCO)[C@@H]3C1=O (stereo partly drawn),-5.46
14,COc1ccc([Si](C)(C)[C@@H]2[C@@H](CCO)O[C@]3(C(=O)N(Cc4ccccc4)c4ccc(N5C(=O)c6cccc7cccc5c67)cc43)[C@H]2C)cc1,-0.268
15,Oc1ccc2cc[n+](Cc3cc4c(cc3Br)OCO4)cc2c1,-8.63 (active)
16,CCCNC(=O)[C@@H]1c2ccccc2C(=O)N(Cc2ccc(OC(F)(F)F)cc2)[C@H]1c1ccc(CO)cc1,-3
17,COCCOC(=O)N1C(=O)[C@@]2(c3cc(C#CC4=CCCCC4)ccc31)[C@H](c1ccccc1OCCO)N1[C@H](c3ccccc3)[C@H](c3ccccc3)OC(=O)[C@H]1[C@@H]2C(=O)NC[C@H](O)c1ccccc1,0.449
18,O=C1N(CCS(=O)(=O)c2ccccc2)c2ccccc2[C@H]2OC(c3ccc(OCCCO)cc3)=N[C@@]12Cc1ccccc1,-0.41
19,[N-]=[N+]=Nc1ccccc1C[C@]1(C(=O)NCCN2CCOCC2)COC(c2ccc(OCCCO)cc2)=N1,-6.04
20,C=CC[C@@]1(C(=O)NCCCOC)N=C(c2ccc(OCCCO)cc2)O[C@@H]1c1ccccc1N=[N+]=[N-],-6.15
21,COC(=O)C1=CC(CCCO)=CC(c2ccc(CN3CCCC3)cc2)N(Cc2cccc(OC(F)(F)F)c2)C=C1C(=O)OC (stereo not drawn),-5.07
22,CCCC=C(CCC)[C@@H](NC(=O)c1cccs1)c1ccc(C(=O)OC)cc1,-0.907
23,CC1=C2[C@@H](CCc3ccccc3)OB(O)C[C@@H]2[C@@H]2C(=O)N(C)C(=O)[C@@H]2C1,-5.07
24,COCCOC(=O)N1C(=O)[C@@]2(c3cc(C#CC4(O)CCCCCC4)ccc31)[C@H](c1ccc(O)cc1)N1[C@H](c3ccccc3)[C@H](c3ccccc3)OC(=O)[C@H]1[C@@H]2C(=O)N1CCN(c2ncccn2)CC1,-1.62
25,COC(=O)[C@@]1(Cc2ccc(F)cc2)[C@H]2c3cc(C(=O)N(C)C)n(Cc4ccc(OC(F)(F)F)cc4)c3C[C@H]2CN1C(=O)c1ccccc1,-0.102
26,C=CCNC(=O)[C@H]1[C@@H]2C(=O)O[C@@H](c3ccccc3)[C@@H](c3ccccc3)N2[C@@H](c2ccccc2OCCO)[C@]12C(=O)N(C(=O)OCCOC)c1ccc(C#CC3(O)CCCCCC3)cc12,-0.807
27,C=C(COC)/C(=C/C[C@H](OC(=O)c1ccncc1)c1ccccc1OCCO)c1cc(C(=O)OC)ccc1OC,-4.91
28,CC(C)c1ccc(NN2C(C(O)c3ccc(C#N)cc3)C=CC3C(=O)N(c4ccccc4)C(=O)C32)cc1 (stereo not drawn),-2.79
